The values that follow come from PubChem BioAssay AID588382 (National Center for Advancing Translational Sciences (NCATS), 2011).

The campaign covered roughly 1,300 compounds. About 150 (12%) were called active. Where a call stands in place of a potency, no number is given. Another 30% or so got no clear call; they are omitted. The call rests on the fitted dose curve; in most records, active means well fitted cell-killing curve with a large enough effect; inconclusive means small, poorly fitted or top-dose-only effect, or effect the other way; inactive means flat fitted curve, though single readings scatter. The full list was thinned out, with actives kept by preference.
Potency means the concentration at half of the fitted maximal effect.

The assay can be described thus: qHTS of small molecules that selectively kill Giardia lamblia: Hit Validation in HepG2 cytotox.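 Further: compound exposure lasted overnight at 37 deg C; nearly all actives have a fitted effect of over 55% in size.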 The following applies: cell viability; Potency: HepG2 cytotoxicity; series mostly up to 38.3 µM. The essentials:
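HepG2 cells seeded and incubated overnight at 37 deg C, then 23 nL compound added by pintool and incubated overnight at 37 deg C. Viability read as ATP luminescence with ATPLite after 15 min at room temperature.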
As for `Cc1cc(-c2ccc(C)c(S(=O)(=O)N3CCN(c4ccc([N+](=O)[O-])cc4)CC3)c2)on1`, the Potency result is “inactive”.

Turning to `Cc1cc(N)ccc1N=Nc1c(C)n(C)n(-c2ccccc2)c1=O`, the Potency result is “inactive”.

In the case of `O=C(Nc1ccc(F)cc1)C1CCN(C(=O)c2ccc([N+](=O)[O-])cc2)CC1`, the Potency entry is “inactive”.

`O=C(N/N=C\c1ccc([N+](=O)[O-])o1)C1COc2ccccc2O1` (stereo unspecified): the Potency entry is “inactive”.

For the compound `O=c1[nH]c(=O)c2cc([N+](=O)[O-])cc([N+](=O)[O-])c2[nH]1`, the Potency entry was “inactive”.

For the compound `O=[N+]([O-])c1ccc(CSc2nnc(-c3cccnc3)o2)cc1`, the Potency entry is “inactive”.

Regarding `O=C(Nc1ccc(S(=O)(=O)N2CCOCC2)cc1)c1ccc([N+](=O)[O-])o1`, the Potency was 13.1 µM (active).

On to `Oc1cccc(-c2nnc(-c3cccc(O)c3)nn2)c1`, for which the Potency was 3.69 µM (active).

`O=C1c2ccccc2C(=O)c2c1ccc1c(=O)n(C3CCCCC3)[nH]c21`: the Potency result is “inactive”.

Consider `O=C(CNc1ccc2ccccc2c1)N/N=C/c1ccc([N+](=O)[O-])o1`, for which the Potency entry is “inactive”.

For the compound `Cc1ncc(CO)c(/C=N/NC(=O)c2cc3c(s2)CCCC3)c1O`, the Potency was 2.07 µM (active).

Consider `Cc1cccc(N2CCN(Cc3ccc([N+](=O)[O-])o3)CC2)c1C`, for which the Potency entry was “inactive”.

Consider `O=[N+]([O-])c1ccc(/C=N/Nc2nc(N3CCCCC3)nc(N3CCCCC3)n2)o1`, for which the Potency entry was “inactive”.

As for `COc1ccc(CC(NC(C)=O)C(=O)NC2CCN(c3ncccc3[N+](=O)[O-])CC2)cc1` (stereo unspecified), the Potency result was “inactive”.

As to `N#C/C(=C(/O)c1ccc([N+](=O)[O-])o1)c1nc2ccccc2[nH]1`, the Potency was 3.69 µM (active).

Take `O=C(COc1cccnc1[N+](=O)[O-])NCCc1ccc(Cl)cc1Cl`: the Potency result was “inactive”.

As for `Cc1ccc([C@@H]2CC=C(C(=O)O)[C@H](c3ccccc3)N2S(=O)(=O)c2ccc(C)cc2)cc1`, the Potency result was “inactive”.

With `O=C(c1ccco1)N1CCN(c2c([N+](=O)[O-])nn(-c3ccc(Cl)cc3)[n+]2[O-])CC1`, the Potency entry is “inactive”.

`O=C(Cc1ccc(Cl)cc1)Nc1ncc([N+](=O)[O-])s1`: the Potency entry was “inactive”.

As for `CCOC(=O)c1nc(C(=O)NCc2ccc(C)cc2)nc2ccccc12`, the Potency result is “inactive”.

In the case of `N#C/C(=C\c1ccc(O)c([N+](=O)[O-])c1)C(=O)NCc1ccccc1`, the Potency result is “inactive”.

Regarding `O=C1OC(CN(Cc2ccccc2)Cc2ccccc2)CN1N=Cc1ccc([N+](=O)[O-])o1` (stereo unspecified), the Potency entry was “inactive”.

For the compound `O=C(c1ccc([N+](=O)[O-])o1)N1CCc2ccccc21`, the Potency entry was “inactive”.

`O=C(O)c1cccc(S(=O)(=O)N(Cc2ccccc2)c2ccccc2Cl)c1`: the Potency result is “inactive”.

Consider `O=C(Nc1nc2c(F)cccc2s1)c1ccc([N+](=O)[O-])o1`, for which the Potency entry was “inactive”.

On to `CCn1nc(-c2ccc(C)cc2)nc2c(=O)n(C)c(=O)nc1-2`, for which the Potency was 5.21 µM (active).

As to `Cc1ccc(NC(=O)COc2cccnc2[N+](=O)[O-])cc1S(=O)(=O)N1CCCCC1`, the Potency entry is “inactive”.

Regarding `O=C(CSc1ccsc1[N+](=O)[O-])NCCc1ccccc1`, the Potency result was “inactive”.

Consider `Cc1onc(-c2ccccc2)c1C(=O)N(Cc1ccccc1)C(C)C`, for which the Potency entry is “inactive”.

For `O=C(NCc1ccco1)c1ccc([N+](=O)[O-])o1`, the Potency entry is “inactive”.

As to `O=C(/C=C/c1ccc(O)c([N+](=O)[O-])c1)c1ccc2ccccc2c1`, the Potency result was “inactive”.
